# Screening results deposited in PubChem BioAssay by National Center for Advancing Translational Sciences (NCATS).
# BAZ2B inh: blocks human BAZ2B; Q9UIF8; AlphaScreen BAZ2B-H3K14Ac peptide displacement; Potency, µM (top dose mostly 114 µM), without a hit: at the top dose activity change, negative = inhibition, most hits filed as inhibitors; 4.4% of 360,000 active; further: on the % scale 0 is the no-effect control and ±100 the full control effect; nearly all actives have a fitted effect of over 60% in size
#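 BAZ2B (50 nM) with biotin-H3(5-23)K14Ac peptide (50 nM) in PBS pH 7.4, 0.01% Tween-20, preformed 30 min, then compound 30 min at room temperature; top concentration 110uM. AlphaScreen streptavidin donor/nickel chelate acceptor beads (10 ug/mL final), 20 min dark, signal read.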
# Sfp PPTase inh: blocks B. subtilis Sfp PPTase activity. Biochemical Sfp PPTase activity, qHTS. Potency, µM, for inactives: largest response in the series, negative = inhibition, actives largely listed as inhibitors. 3.5% of 310,000 active. AID 1490;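 further: the enzyme is Sfp with the accession as filed and its product quenches rhodamine fluorescence; 0% = enzyme reaction without inhibitor and -100% = no enzyme wells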
#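 After 15 min at room temperature with compound, 15 nM Sfp received 5 uM rhodamine-CoA plus 12.5 uM BHQ-2-ybbR (50 mM Hepes pH 7.6, 10 mM MgCl2). Rate came from the fluorescence difference over 30 min, ex 525/em 598 nm.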
# TDP1 inh: inhibitors of human tyrosyl-DNA phosphodiesterase TDP1; Q9NUW8; recombinant TDP1, AlphaScreen DNA substrate cleavage; Potency, µM (highest dose often 130 µM), for inactives: top-dose activity change, negative = inhibition, hits mostly inhibitors; 0.28% of 350,000 active; AID 485290; further: on the % scale 0 is the no-effect control and ±100 the full control effect; nearly all actives have a fitted effect of over 40% in size
#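 Recombinant human Tdp1 (E. coli-expressed, 1 nM final) preincubated with compounds 15 min at room temperature, then 5'-biotin/3'-phosphotyrosine-FITC DNA substrate (15 nM final) added for 5 min. AlphaScreen beads (10 ug/ml final) added 10 min; cleavage lowers signal.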
# HP1b chromo inh: blocks HP1-beta chromodomain binding to methylated histone tails; AlphaScreen HP1-beta / biotin-H3K9me3 peptide binding; AID 540317; 0.56% of 390,000 active; P83916; Potency, µM (titrated, usually from 114 µM), without a hit: at the top dose activity change, negative = inhibition, actives largely listed as inhibitors; further: nearly all actives have a fitted effect of over 70% in size
# Target sequence (P83916 whole entry, looked up): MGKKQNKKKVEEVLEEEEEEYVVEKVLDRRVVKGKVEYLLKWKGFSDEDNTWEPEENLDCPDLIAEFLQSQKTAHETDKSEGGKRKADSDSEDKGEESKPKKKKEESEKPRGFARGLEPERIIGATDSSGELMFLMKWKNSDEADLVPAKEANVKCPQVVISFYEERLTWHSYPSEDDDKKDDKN
#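 HP1-beta protein (50 nM final) preincubated 30 min at room temperature with biotinylated H3(1-18)K9me3 peptide (50 nM) in PBS pH 7.4, 0.01% Tween-20, then compound added for 30 min. AlphaScreen streptavidin donor/nickel chelate acceptor beads (10 ug/mL final), 30 min dark, luminescence read.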
# G9a block: blocks human histone lysine methyltransferase G9a. G9a H3K9 monomethylation, AlphaScreen, 2 h. Potency, µM (highest dose often 102 µM), inactives show top-dose activity, negative = inhibition, usual class: inhibitors. 8.8% of 350,000 active. AID 504332; further: on the % scale 0 is the no-effect control and ±100 the full control effect; nearly all actives have a fitted effect of over 75% in size
# Target sequence (Q96KQ7 913-1193 limits assumed): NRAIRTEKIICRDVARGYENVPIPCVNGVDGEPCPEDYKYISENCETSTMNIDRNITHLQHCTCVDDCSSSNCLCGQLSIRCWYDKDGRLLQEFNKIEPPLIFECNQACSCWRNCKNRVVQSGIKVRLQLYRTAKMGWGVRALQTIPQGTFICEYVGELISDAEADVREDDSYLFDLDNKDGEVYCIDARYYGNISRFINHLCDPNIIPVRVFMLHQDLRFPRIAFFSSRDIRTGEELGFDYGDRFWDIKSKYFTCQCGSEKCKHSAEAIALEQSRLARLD
#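 G9a (20 nM) was preincubated 15 min with compound, then reacted 2 h at room temperature with 500 nM biotin-H3K9 peptide and 20 µM SAM. Monomethyl-H3K9 detected by AlphaScreen using anti-H3K9me1 antibody.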
# JMJD2A Tudor inh: JMJD2A Tudor domain (human) inhibition; O75164; AlphaScreen JMJD2A-Tudor / H3K4me3 peptide binding; Potency, µM (highest dose often 114 µM), without a hit: at the top dose activity change, negative = inhibition, usual class: inhibitors; 4.4% of 390,000 active; further: on the % scale 0 is the no-effect control and ±100 the full control effect; nearly all actives have a fitted effect of over 50% in size
# * marks the source's active call; other numbers are inactive results; ? = inconclusive; nt = no result given; [ ] = another dose, or the depositor's remark. In the library only some 12% were active in any assay of this set; here they are far more common. The call rests on the fitted dose curve; in most records, active means well fitted curve in the direction sought with a large enough effect; inconclusive means small, poorly fitted or top-dose-only effect, or another doubt; inactive means no such curve, though single readings can be large; an effect the other way counts as inactive or inconclusive. Potency means the concentration at half of the fitted maximal effect.
SMILES,BAZ2B inh,Sfp PPTase inh,TDP1 inh,HP1b chromo inh,G9a block,JMJD2A Tudor inh
CCOC(=O)c1c(C)[nH]c(C)c1C(=O)COC(=O)/C=C/c1ccccc1[N+](=O)[O-],nt,nt,7%,?,nt,89µM*
O=C(Nc1cccc([N+](=O)[O-])c1)Nc1cccs1,?,-27%,6%,-8%,40µM*,?
O=C(CN1CCN(c2ccc(O)cc2)CC1)Nc1cc([N+](=O)[O-])ccc1Cl,?,?,5%,-21%,5.6µM*,?
O=C(N/N=C/c1ccc2c(c1)OCO2)c1ccc(COCC(F)(F)C(F)F)cc1,-9%,-5%,56µM*,28%,18%[12.7 µM],-29%
CCOC(=O)C1=C(C)N=c2s/c(=C\c3cccc(OCC(=O)O)c3)c(=O)n2C1c1ccccc1 (centres undefined),-38%,-21%,nt,0%,?,?
O=C(c1ccc(Cl)c(S(=O)(=O)N2CCOCC2)c1)N(Cc1ccco1)Cc1cccs1,-9%,nt,-5%,-2%,?,-27%
COc1ccc(OC)c(C(=O)c2ccc(C(=O)Nc3ccc(NC(C)=O)cc3)cc2)c1,-7%,-28%,-6%,36%,-2%[12.7 µM],3%
N#Cc1c(-c2ccccc2F)cc(C2CC2)nc1SCC(=O)c1cccs1,-4%,3%,-8%,29%,45µM*,-4%
Cc1sc2nc(C(C)Sc3n[nH]c(N)n3)[nH]c(=O)c2c1C (centres undefined),-5%,56µM*,2%,nt,25µM*,nt
Cc1c(C2Nc3ccccc3C(=O)N2O)cnn1C (centres undefined),-14%,1%,2%,74%,10µM*,?
CC[n+]1ccc(/C=C2\Sc3ccccc3N2CCCS(=O)(=O)[O-])c2ccccc21,50µM*,-11%,50µM*,?,nt,?
CCOc1ccc(C2C=C(c3ccc(C)cc3)Nc3nnnn32)cc1 (centres undefined),?,-11%,6%,37%,50µM*,-10%[57.1 µM]
COc1ccc(-c2nc3cc(NC(=O)COc4ccc(F)cc4)ccc3o2)cc1,-22%,nt,-1%,52%,-3%[59 µM],-15%
O=C(COC(=O)C1C2CC3OC(=O)C1C3C2)Nc1ccccc1 (centres undefined),7%,11%,0%,7%,50µM*,-4%
CCCCn1c(-c2sccc2C)n[nH]c1=S,-18%,-25%,3%,?,7.9µM*,4.5µM*
COc1ccc(C2(C(=O)c3ccccc3)C(=O)c3ccccc3C2=O)cc1,22µM*,45µM*,nt,?,nt,35µM*
CCCn1c(SCC(=O)NCCCN2CCCC2=O)nc2ccccc2c1=O,nt,nt,0%,35%,nt,-9%
COc1cccc(CNC(=O)CCCn2c(=O)c3cccn3c3ccc(F)cc32)c1OC,0%,nt,-3%,41%,4%[59 µM],-3%
Cc1ccc(C(=O)Nc2cccc(S(=O)(=O)N3CCOCC3)c2)cc1[N+](=O)[O-],-23%,-4%,8%,1%,2%,-34%
Nc1c(-c2ccncc2)cc[nH]c1=O,nt,nt,2%,nt,nt,-16%
CN(C)Cc1cccc([N+](=O)[O-])c1O,-17%,8%,nt,22%,50µM*,-21%[11.4 µM]
CNc1oc(Cc2cccc3ccccc23)nc1C#N,?,9%,5%,1%,?,-29%
OCCCc1nc2n(n1)C(c1cccs1)C=C(c1ccccc1)N2 (centres undefined),-33%,?,6%,nt,40µM*,nt
C[C@H](N)c1nnc(SCC(=O)N(C)C)o1,?,?,3%,49%,8.9µM*,?
Cc1cccc(N2CCN(Cc3nnc(-c4cccc(Br)c4)o3)CC2)c1C,11%,nt,-2%[12.3 µM],28%,10%[59 µM],0%
SMILES,BAZ2B inh,Sfp PPTase inh,TDP1 inh,HP1b chromo inh,G9a block,JMJD2A Tudor inh
COc1cc(/C=N/Nc2nc(N3CCCC3)nc(N3CCCC3)n2)ccc1OCc1ccccc1F,-14%,-1%,7%,15%,nt,-35%
C=C[C@](C)(O)CCC=C(C)C,nt,13%,5%,nt,nt,nt
CCOc1ccc(NC(=O)CSc2ccc(-c3ccco3)nn2)cc1,-4%,-12%,-1%,12%,?,-24%
CC(=O)N1CCc2cc(S(=O)(=O)CCC(=O)Nc3ccccc3F)ccc21,-23%,5%,0%,-19%,?,50µM*
Cc1cc(C(=O)COC(=O)CNC(=O)c2ccc(Cl)c(Cl)c2)c(C)n1Cc1ccco1,-23%,-14%,0%,33%,9%[59 µM],-7%
CC(C)(C)C(=O)C1=C(O)C(=O)N(c2ccccc2)C1c1ccccc1 (centres undefined),-23%,20%,4%,35%,-11%,7%
CCS(=O)(=O)N1CCN(c2nc(-c3ccccc3)cs2)CC1,-14%,?,1%,-9%,13µM*,-35%
N#C/C(=C\c1ccccc1[N+](=O)[O-])c1nc(C2CC2)cs1,28µM*,-12%,10%,?,20µM*,32µM*
COc1cc(O)c(C(=O)c2ccccc2)cc1O,nt,11µM*,4%,nt,nt,nt
O=C(CSCc1cnn(-c2ccccc2)c1-n1cccc1)NCc1cccc(Cl)c1,-4%,nt,11%,21%,-45%[59 µM],0%
CCNC(=O)NC1c2ccccc2CSc2ccccc21 (centres undefined),nt,nt,nt,-1%,nt,-11%
Cc1ccc(NC(=O)CN2CCc3ccccc3C2)cc1S(=O)(=O)N(C)C,50µM*,-33%,1%,?,10µM*,3.2µM*
CC/C(=N\NC(=O)c1ccc2c(c1)OCO2)c1ccccc1,-14%,11%,3%,58%,-8%,-3%
CC(=O)NC1=NC(=O)/C(=C/c2cn(C(C)=O)nc2-c2ccccc2)S1,-28%,28µM*,nt,?,8.9µM*,22µM*
C#CCN1C(=O)C(O)(CC(=O)/C=C/c2ccco2)c2ccccc21 (centres undefined),?,35µM*,-2%,17%,50µM*,-35%
CCOC1=NN(c2ccc(Cl)cc2)C(=O)/C1=C\N(C)C,-26%,21%,8%,29%,56µM*,-14%
O=C(CC(=O)Nc1ccccc1C(=O)O)NNC(=O)Cc1ccccc1,-11%,-21%,-5%,16%,nt,?
CN1CCc2cc3c(cc2C(=O)Cc2ccc4c(c2C1)OCO4)OCO3,nt,1%,5%,nt,nt,nt
O=C(CSc1ccc2ccccc2c1)NCCc1ccc(O)c(O)c1,nt,25µM*,-5%,79µM*,2.5µM*,7.9µM*
COc1ccc(-c2nc(-c3ccccc3)c(NC(C)C)o2)cc1,nt,-8%,7%,nt,nt,nt
COc1ccc(-n2nc(C(=O)NCC(=O)NCc3ccc(F)cc3)c3ccccc3c2=O)cc1OC,?,?,6%[0.0935 µM],4%,?,-26%
